Data: PubChem BioAssay AID1159580 (chemical genetic matrix, 2015)
Several values for one entry are separate records, joined by “and”; a condition that tells them apart may be missing. Identical values can stand only once. Hit rate of the full screen: of about 5,500 compounds, about 2,000 (36%) were called active. Not shown: some 18% with an inconclusive outcome. Cut-off read from the data, not from the text of the source: active = normalized growth mostly below about 0.91 (no sharp cut-off); inconclusive = no clear call, values can overlap the other calls; inactive = mostly above about 0.92. Some of the results follow.

Experiment: chemical genetic growth profiling, strain panel (AID 1159580);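 note: tested at 20 µM; growth read once vehicle control cultures reached saturation at 30 °C; 1 = growth at the plate median or of vehicle wells; lower values mean less growth of the strain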
Settings: S. cerevisiae deletion strains, growth OD

Measured: normalized growth

COC1=C(OC)C(=O)C(C/C=C(\C)CC/C=C(\C)CC/C=C(\C)CC/C=C(/C)CC/C=C(\C)CC/C=C(\C)CC/C=C(\C)CC/C=C(\C)CC/C=C(\C)CCC=C(C)C)=C(C)C1=O
inactive: locus YAL013W, strain DEP1, stronger effect = lower value 0.999 | locus YAL021C, strain ccr4, stronger effect = lower value 0.983 | locus YAL026C, strain drs2, stronger effect = lower value 0.97 | locus YAL030W, strain snc1, stronger effect = lower value 0.989 | locus YBL061C, strain skt5, stronger effect = lower value 0.996 | locus YBR009C, strain hhf1, stronger effect = lower value 1.01 | locus YBR021W, strain FUR4, stronger effect = lower value 1.07 | locus YBR023C, strain chs3, stronger effect = lower value 0.978 | locus YBR171W, strain sec66, stronger effect = lower value 0.973 | locus YBR229C, strain ROT2, stronger effect = lower value 0.959 | locus YBR231C, strain swc5, stronger effect = lower value 0.974 | locus YBR279W, strain paf1, stronger effect = lower value 0.989 | locus YCL011C, strain gbp2, stronger effect = lower value 0.96 | locus YCL016C, strain dcc1, stronger effect = lower value 0.994 | locus YCL029C, strain bik1, stronger effect = lower value 0.969 | locus YCL069W, strain vba3, stronger effect = lower value 0.972 | locus YCR088W, strain abp1, stronger effect = lower value 0.972 | locus YDL005C, strain med2, stronger effect = lower value 0.977 | locus YDL035C, strain GPR1, stronger effect = lower value 1.03 | locus YDL040C, strain nat1, stronger effect = lower value 0.983 | locus YDL074C, strain BRE1, stronger effect = lower value 1.11 | locus YDL101C, strain DUN1, stronger effect = lower value 0.982 | locus YDL134C, strain PPH21, stronger effect = lower value 1.01 | locus YDL185W, strain tfp1, stronger effect = lower value 0.991 | locus YDL192W, strain arf1, stronger effect = lower value 1.02 | locus YDR001C, strain nth1, stronger effect = lower value 0.989 | locus YDR069C, strain doa4, stronger effect = lower value 0.96 | locus YDR101C, strain arx1, stronger effect = lower value 1.02 | locus YDR137W, strain rgp1, stronger effect = lower value 0.983 | locus YDR159W, strain sac3, stronger effect = lower value 0.963 | locus YDR162C, strain NBP2, stronger effect = lower value 0.972 | locus YDR195W, strain ref2 0.963 | locus YDR297W, strain sur2, stronger effect = lower value 0.975 | locus YDR318W, strain mcm21, stronger effect = lower value 0.984 | locus YDR334W, strain swr1, stronger effect = lower value 0.969 | locus YDR335W, strain msn5, stronger effect = lower value 0.974 | locus YDR388W, stronger effect = lower value 1 | locus YDR392W, strain spt3, stronger effect = lower value 0.967 | locus YDR502C, strain sam2, stronger effect = lower value 0.989 | locus YEL003W, strain gim4, stronger effect = lower value 0.983 | locus YEL037C, strain rad23, stronger effect = lower value 0.981 | locus YEL061C, strain CIN8 (second series), stronger effect = lower value 0.941 | locus YEL061C, strain CIN8, stronger effect = lower value 1.01 | locus YER015W, strain faa2, stronger effect = lower value 0.979 | locus YER016W, strain bim1, stronger effect = lower value 0.978 | locus YER110C, stronger effect = lower value 0.983 | locus YER111C, strain swi4, stronger effect = lower value 0.958 | locus YER155C, strain BEM2 (second series), stronger effect = lower value 0.982 | locus YER155C, strain BEM2, stronger effect = lower value 1 | locus YER167W, strain BCK2, stronger effect = lower value 1 | locus YFR010W, strain ubp6, stronger effect = lower value 0.964 | locus YGL078C, strain dbp3, stronger effect = lower value 1.01 | locus YGL086W, strain mad1, stronger effect = lower value 1.04 | locus YGL167C, strain pmr1, stronger effect = lower value 0.981 | locus YGL173C, strain kem1, stronger effect = lower value 0.982 | locus YGL227W, strain vid30, stronger effect = lower value 0.96 | locus YGL240W, strain doc1, stronger effect = lower value 0.974 | locus YGL248W, strain PDE1, stronger effect = lower value 0.999 | locus YGL253W, strain hxk2, stronger effect = lower value 0.988 | locus YGR078C, strain PAC10, stronger effect = lower value 0.996 | locus YGR135W, strain pre9, stronger effect = lower value 1 | locus YGR252W, strain gcn5, stronger effect = lower value 1.02 | locus YHR013C, strain ard1, stronger effect = lower value 0.957 | locus YHR027C, strain rpn1, stronger effect = lower value 0.968 | locus YHR030C, strain SLT2, stronger effect = lower value 1.02 and 1.01 | locus YHR079C, strain IRE1 (second series), stronger effect = lower value 0.986 | locus YHR079C, strain IRE1, stronger effect = lower value 1.02 | locus YHR094C, strain hxt1, stronger effect = lower value 0.999 | locus YHR129C, strain ARP1, stronger effect = lower value 1.01 | locus YHR142W, strain chs7, stronger effect = lower value 0.972 | locus YHR200W, strain rpn10, stronger effect = lower value 0.976 | locus YIL066C, strain RNR3, stronger effect = lower value 1.01 | locus YIL073C, strain SPO22, stronger effect = lower value 1.03 | locus YIL125W, strain kgd1, stronger effect = lower value 0.998 | locus YIR030C, strain dcg1, stronger effect = lower value 0.995 | locus YJL092W, strain hpr5, stronger effect = lower value 0.958 | locus YJL095W, strain BCK1 (second series), stronger effect = lower value 0.973 | locus YJL095W, strain BCK1, stronger effect = lower value 1.01 and 0.989 | locus YJL115W, strain asf1, stronger effect = lower value 0.969 | locus YJL129C, strain trk1, stronger effect = lower value 0.979 | locus YJL134W, strain LCB3, stronger effect = lower value 0.991 | locus YJL154C, strain vps35, stronger effect = lower value 0.976 | locus YJL164C, strain tpk1, stronger effect = lower value 0.999 | locus YJL166W, strain qcr8, stronger effect = lower value 0.978 | locus YJL168C, strain set2, stronger effect = lower value 0.994 | locus YJL187C, strain SWE1 (second series), stronger effect = lower value 0.985 | locus YJL187C, strain SWE1, stronger effect = lower value 0.984
